Calls of active or inactive are those of the source. The calls were made as follows: active = hit-call score of the fitted dose curve at least 0.9, where 1 is the maximum; inactive = score below 0.9.
What was measured:
[1] = BSK_hDFCGF_SRB: Viability Assessment in the BioMAP Diversity Plus: hDFCGF Assay (AID 2283061); details: primary human foreskin fibroblasts;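 also: cells exposed to compound for 24 h before the read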
Method in brief: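 Viability was read as total protein: after 10% TCA fixation, wells were stained with 0.1% sulforhodamine B and read at 560 nm. Primary human foreskin fibroblasts were dosed for 24 h, with bidirectional fitting versus DMSO.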

[2] = read-out: TIMP metallopeptidase inhibitor 1 (TIMP1), TIMP1 (gene 7076); experiment: BSK_hDFCGF_TIMP1: BioMAP Diversity Plus: hDFCGF Assay for TIMP metallopeptidase inhibitor 1 (TIMP1) Biomarker Activity (AID 2283062); details: primary human foreskin fibroblasts; actives raise or lower the signal
Method in brief: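 TIMP-1 measured by ELISA 24 h after chemical dosing of primary human skin fibroblasts, with gain or loss fitted relative to DMSO. Parallel SRB staining (560 nm) monitored overt cytotoxicity.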

[3] = read-out: Monokine induced gamma interferon (MIG), CXCL9 (gene 4283); experiment: BSK_hDFCGF_MIG: BioMAP Diversity Plus: hDFCGF Assay for Monokine induced gamma interferon (MIG) Biomarker Activity (AID 2283063); details: primary human foreskin fibroblasts; actives raise or lower the signal
Method in brief: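 Human primary foreskin fibroblasts in the hDFCGF system, exposed to test chemical for 24 h; MIG measured by ELISA. Bidirectional curve fitting against DMSO negative control as activity baseline.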

[4] = read-out: Matrix Metallopeptidase 1 (MMP1), MMP1 (gene 4312); experiment: BSK_hDFCGF_MMP1: BioMAP Diversity Plus: hDFCGF Assay for Matrix Metallopeptidase 1 (MMP1) Biomarker Activity (AID 2283064); details: primary human foreskin fibroblasts; actives raise or lower the signal
Method in brief: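 Primary human foreskin fibroblasts in the hDFCGF system were dosed with test chemical, and MMP1 was measured by ELISA 24 h later. Values come from bidirectional curve fitting against the DMSO baseline.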

[5] = read-out: Vascular cell adhesion molecule 1 (VCAM1), VCAM1 (gene 7412); experiment: BSK_hDFCGF_VCAM1: BioMAP Diversity Plus: hDFCGF Assay for Vascular cell adhesion molecule 1 (VCAM1) Biomarker Activity (AID 2283065); details: primary human foreskin fibroblasts; actives raise or lower the signal;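 as to AC50: VCAM-1 protein level quantified by ELISA after 24 h chemical exposure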
Method in brief: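 ELISA readout of VCAM-1 on human dermal fibroblast primary cultures, 24 h after chemical exposure. Gain or loss of signal fitted in both directions against DMSO baseline.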

[6] = read-out: Plasminogen activator inhibitor-1 (PAI1), SERPINE1 (gene 5054); experiment: BSK_hDFCGF_PAI1: BioMAP Diversity Plus: hDFCGF Assay for Plasminogen activator inhibitor-1 (PAI1) Biomarker Activity (AID 2283066); details: primary human foreskin fibroblasts; actives raise or lower the signal
Method in brief: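 Human foreskin fibroblast primary cells, 24 h chemical exposure; PAI-1 measured by ELISA. Bidirectional fitting relative to DMSO; parallel cultures stained with SRB for total protein to flag overt cytotoxicity.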

[7] = read-out: Intercellular Adhesion Molecule 1 (ICAM1), ICAM1 (gene 3383); experiment: BSK_KF3CT_ICAM1: BioMAP Diversity Plus: KF3CT Assay for Intercellular Adhesion Molecule 1 (ICAM1) Biomarker Activity (AID 2283067); details: primary human keratinocytes with fibroblasts; actives raise or lower the signal
Method in brief: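 Cell-surface ICAM-1 was measured by ELISA 24 h after dosing primary human skin keratinocytes co-cultured with fibroblasts. Parallel SRB staining tracked overt cytotoxicity. Gain or loss of signal was fitted relative to DMSO.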

[8] = read-out: Interferon-gamma inducible Protein 10 (IP10), CXCL10 (gene 3627); experiment: BSK_KF3CT_IP10: BioMAP Diversity Plus: KF3CT Assay for Interferon-gamma inducible Protein 10 (IP10) Biomarker Activity (AID 2283068); details: primary human keratinocytes with fibroblasts; actives raise or lower the signal
Method in brief: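 KF3CT co-culture (keratinocytes + foreskin fibroblasts), 24 h compound, IP-10 by ELISA; bidirectional fit vs DMSO baseline.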

[9] = BSK_KF3CT_SRB: Viability Assessment in the BioMAP Diversity Plus: KF3CT Assay (AID 2283069); details: primary human keratinocytes with fibroblasts;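 also: total protein by sulforhodamine B staining as a cytotoxicity measure; read 24 h after compound addition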
Method in brief: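 Human primary keratinocyte plus foreskin fibroblast co-culture exposed to chemicals for 24 h. Total protein measured by 0.1% sulforhodamine B staining after 10% TCA fixation, read at 560 nm; bidirectional fitting versus DMSO baseline.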

[10] = read-out: Interleukin-1 alpha (IL1a), IL1A (gene 3552); experiment: BSK_KF3CT_IL1a: BioMAP Diversity Plus: KF3CT Assay for Interleukin-1 alpha (IL1a) Biomarker Activity (AID 2283070); details: primary human keratinocytes with fibroblasts; actives raise or lower the signal
Method in brief: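 Human keratinocyte plus foreskin fibroblast primary co-culture, sampled 24 h after chemical dosing. IL-1a measured by ELISA; responses fitted bidirectionally against DMSO baseline (negative control), so gain or loss of signal both count.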

[11] = read-out: TIMP metallopeptidase inhibitor 2 (TIMP2), TIMP2 (gene 7077); experiment: BSK_KF3CT_TIMP2: BioMAP Diversity Plus: KF3CT Assay for TIMP metallopeptidase inhibitor 2 (TIMP2) Biomarker Activity (AID 2283071); details: primary human keratinocytes with fibroblasts; actives raise or lower the signal
Method in brief: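 Co-culture of human primary keratinocytes and foreskin fibroblasts, measured 24 h after chemical dosing. TIMP-2 quantified by ELISA and fitted in both directions relative to DMSO. Cytotoxicity checked in parallel cultures by SRB total-protein staining.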

[12] = read-out: Transforming growth factor beta 1 (TGFb1), TGFB1 (gene 7040); experiment: BSK_KF3CT_TGFb1: BioMAP Diversity Plus: KF3CT Assay for Transforming growth factor beta 1 (TGFb1) Biomarker Activity (AID 2283072); details: primary human keratinocytes with fibroblasts; actives raise or lower the signal
Method in brief: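 Human keratinocyte/foreskin fibroblast co-culture; TGF-b1 measured by ELISA 24 h after dosing, fitted bidirectionally versus DMSO. Cytotoxicity checked in parallel cultures by total protein (SRB staining, 560 nm).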

[13] = read-out: C-C motif chemokine 2 (Homo sapiens) (UniProt P13500); experiment: BSK_KF3CT_MCP1: BioMAP Diversity Plus: KF3CT Assay for Monocyte Chemoattractant Protein 1 (MCP1/CCL2) Biomarker Activity (AID 2283073); details: primary human keratinocytes with fibroblasts; actives raise or lower the signal
Method in brief: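 ELISA read-out of MCP-1, 24 h post-dose, in primary human skin keratinocytes co-cultured with fibroblasts. Parallel SRB staining monitors cytotoxicity; changes fitted both directions relative to DMSO.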

[14] = read-out: Matrix Metallopeptidase 9 (MMP9), MMP9 (gene 4318); experiment: BSK_KF3CT_MMP9: BioMAP Diversity Plus: KF3CT Assay for Matrix Metallopeptidase 9 (MMP9) Biomarker Activity (AID 2283074); details: primary human keratinocytes with fibroblasts; actives raise or lower the signal;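 as to AC50: MMP9 protein level quantified by ELISA in the co-culture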
Method in brief: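 Keratinocyte plus foreskin fibroblast human primary skin co-culture was dosed with chemical and MMP-9 was quantified by ELISA 24 h later. Bidirectional curve fitting used DMSO as negative control and activity baseline.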

[15] = read-out: urokinase plasminogen activator (uPA), PLAU (gene 5328); experiment: BSK_KF3CT_uPA: BioMAP Diversity Plus: KF3CT Assay for urokinase plasminogen activator (uPA) Biomarker Activity (AID 2283075); details: primary human keratinocytes with fibroblasts; actives raise or lower the signal
Method in brief: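 Human keratinocyte plus foreskin fibroblast primary co-culture exposed to chemical for 24 h. uPA levels were quantified by ELISA, and activity was fitted bidirectionally against a DMSO negative-control baseline.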

CD40, CD40 (gene 958) = experiment: BSK_LPS_CD40: BioMAP Diversity Plus: LPS Assay for CD40 Biomarker Activity (AID 2283076); details: primary human HUVEC with PBMC; actives raise or lower the signal
Method in brief: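 In the LPS system of human endothelial cells with peripheral blood mononuclear cells, CD40 levels were read by ELISA 24 h post-treatment. Signal changes in either direction were fitted against the DMSO baseline, with parallel SRB protein staining.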

[16] = read-out: E-selectin (Homo sapiens) (UniProt P16581); experiment: BSK_LPS_Eselectin: BioMAP Diversity Plus: LPS Assay for Eselectin Biomarker Activity (AID 2283077); details: primary human HUVEC with PBMC; actives raise or lower the signal
Method in brief: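 E-selectin ELISA on LPS-stimulated endothelial cell/PBMC co-cultures, read 24 h post-treatment; gains and losses fitted against DMSO. Parallel SRB staining (0.1% SRB after 10% TCA fixation, 560 nm) flags overt cytotoxicity.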

[17] = read-out: Interleukin-8 (IL8), CXCL8 (gene 3576); experiment: BSK_LPS_IL8: BioMAP Diversity Plus: LPS Assay for Interleukin-8 (IL8) Biomarker Activity (AID 2283078); details: primary human HUVEC with PBMC; actives raise or lower the signal
Method in brief: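 ELISA read-out of IL-8 after 24 h chemical treatment of LPS-activated endothelial/PBMC human primary co-cultures. Changes either up or down relative to DMSO; overt cytotoxicity checked by sulforhodamine B staining in parallel wells.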

[18] = BSK_LPS_SRB: Viability Assessment in the BioMAP Diversity Plus: LPS Assay (AID 2283079); details: primary human HUVEC with PBMC;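 also: total protein by sulforhodamine B absorbance as a cytotoxicity measure; measured one day after compound addition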
Method in brief: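 SRB viability endpoint: cells fixed with 10% TCA, stained with 0.1% SRB, read at 560 nm, 24 h post-dose. HUVEC/PBMC co-culture; signal change in either direction scored relative to DMSO.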

[19] = read-out: Interleukin-1 alpha (IL1a), IL1A (gene 3552); experiment: BSK_LPS_IL1a: BioMAP Diversity Plus: LPS Assay for Interleukin-1 alpha (IL1a) Biomarker Activity (AID 2283080); details: primary human HUVEC with PBMC; actives raise or lower the signal
Method in brief: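 Readout is IL-1a level by ELISA, 24 h post-dose, fitted as gain or loss relative to DMSO. System: LPS-activated human primary co-culture of vascular endothelium and peripheral blood mononuclear cells, with parallel SRB total-protein cytotoxicity.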

Chain of E-selectin (Homo sapiens) (P16581 whole entry, looked up): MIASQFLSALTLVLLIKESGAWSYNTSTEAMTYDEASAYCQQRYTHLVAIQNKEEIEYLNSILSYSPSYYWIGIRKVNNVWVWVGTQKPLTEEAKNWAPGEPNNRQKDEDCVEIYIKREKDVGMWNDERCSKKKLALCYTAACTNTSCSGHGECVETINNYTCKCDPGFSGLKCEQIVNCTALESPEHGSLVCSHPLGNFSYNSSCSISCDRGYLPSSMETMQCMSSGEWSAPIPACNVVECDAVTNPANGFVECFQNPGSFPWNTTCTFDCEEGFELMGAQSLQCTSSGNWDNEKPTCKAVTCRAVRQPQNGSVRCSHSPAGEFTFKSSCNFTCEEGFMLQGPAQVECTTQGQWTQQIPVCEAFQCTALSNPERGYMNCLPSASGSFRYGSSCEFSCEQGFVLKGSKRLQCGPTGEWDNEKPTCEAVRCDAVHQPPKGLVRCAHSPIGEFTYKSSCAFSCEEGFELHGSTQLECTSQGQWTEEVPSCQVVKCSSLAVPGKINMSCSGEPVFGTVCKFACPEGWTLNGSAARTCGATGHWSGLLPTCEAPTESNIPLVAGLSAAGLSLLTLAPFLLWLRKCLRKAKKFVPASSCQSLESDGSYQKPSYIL

CC(=O)O
outcome [1]: inactive
outcome [2]: inactive
outcome [3]: inactive
outcome [4]: inactive
outcome [5]: inactive
outcome [6]: inactive
outcome [7]: inactive
outcome [8]: inactive
outcome [9]: inactive
outcome [10]: inactive
outcome [11]: inactive
outcome [12]: inactive
outcome [13]: inactive
outcome [14]: inactive
outcome [15]: inactive
outcome (CD40, CD40 (gene 958)): inactive
outcome [16]: inactive
outcome [17]: inactive
outcome [18]: inactive
outcome [19]: inactive

CC(=O)CC(c1ccccc1)c1c(O)c2ccccc2oc1=O (stereo not given)
outcome [1]: inactive
outcome [2]: inactive
outcome [3]: inactive
outcome [4]: inactive
outcome [5]: inactive
outcome [6]: inactive
outcome [7]: inactive
outcome [8]: inactive
outcome [9]: inactive
outcome [10]: inactive
outcome [11]: inactive
outcome [12]: inactive
outcome [13]: inactive
outcome [14]: inactive
outcome [15]: inactive
outcome (CD40, CD40 (gene 958)): inactive
outcome [16]: inactive
outcome [17]: inactive
outcome [18]: inactive
outcome [19]: inactive

Cn1cnc2c1c(=O)[nH]c(=O)n2C
outcome [1]: inactive
outcome [2]: inactive
outcome [3]: inactive
outcome [4]: inactive
outcome [5]: inactive
outcome [6]: inactive
outcome [7]: inactive
outcome [8]: inactive
outcome [9]: inactive
outcome [10]: inactive
outcome [11]: inactive
outcome [12]: inactive
outcome [13]: inactive
outcome [14]: inactive
outcome [15]: inactive
outcome (CD40, CD40 (gene 958)): inactive
outcome [16]: inactive
outcome [17]: inactive
outcome [18]: inactive
outcome [19]: inactive

O=C(O)c1[nH]n(-c2ccc(S(=O)(=O)O)cc2)c(=O)c1N=Nc1ccc(S(=O)(=O)O)cc1
outcome [1]: inactive
outcome [2]: inactive
outcome [3]: inactive
outcome [4]: inactive
outcome [5]: inactive
outcome [6]: inactive
outcome [7]: inactive
outcome [8]: inactive
outcome [9]: inactive
outcome [10]: inactive
outcome [11]: inactive
outcome [12]: inactive
outcome [13]: inactive
outcome [14]: inactive
outcome [15]: inactive
outcome (CD40, CD40 (gene 958)): inactive
outcome [16]: inactive
outcome [17]: inactive
outcome [18]: inactive
outcome [19]: inactive

O=C(O)c1cccnc1
outcome [1]: inactive
outcome [2]: inactive
outcome [3]: inactive
outcome [4]: inactive
outcome [5]: inactive
outcome [6]: inactive
outcome [7]: inactive
outcome [8]: inactive
outcome [9]: inactive
outcome [10]: inactive
outcome [11]: inactive
outcome [12]: inactive
outcome [13]: inactive
outcome [14]: inactive
outcome [15]: inactive
outcome (CD40, CD40 (gene 958)): inactive
outcome [16]: inactive
outcome [17]: inactive
outcome [18]: inactive
outcome [19]: inactive

CCCCCCCCCCCCCCOS(=O)(=O)O
AC50 [1]: 10.1 µM (active)
AC50 [2]: 9.76 µM (active)
AC50 [3]: 7.52 µM (active)
AC50 [4]: 5.54 µM (active)
AC50 [5]: 7.85 µM (active)
AC50 [6]: 9.05 µM (active)
AC50 [7]: 16.2 µM (active)
AC50 [8]: 8.99 µM (active)
AC50 [9]: 8 µM (active)
AC50 [10]: 10.3 µM (active)
AC50 [11]: 7.76 µM (active)
AC50 [12]: 5.78 µM (active)
AC50 [13]: 8.92 µM (active)
AC50 [14]: 8.96 µM (active)
AC50 [15]: 9.42 µM (active)
outcome (CD40, CD40 (gene 958)): inactive
outcome [16]: inactive
outcome [17]: inactive
outcome [18]: inactive
outcome [19]: inactive

O=C(O)CC(O)(CC(=O)O)C(=O)O
outcome [1]: inactive
outcome [2]: inactive
outcome [3]: inactive
outcome [4]: inactive
outcome [5]: inactive
outcome [6]: inactive
outcome [7]: inactive
outcome [8]: inactive
outcome [9]: inactive
outcome [10]: inactive
outcome [11]: inactive
outcome [12]: inactive
outcome [13]: inactive
outcome [14]: inactive
outcome [15]: inactive
outcome (CD40, CD40 (gene 958)): inactive
outcome [16]: inactive
outcome [17]: inactive
outcome [18]: inactive
outcome [19]: inactive
